Data taken from PubChem BioAssay (NCATS).
Inconclusive results are not listed. The source made the active and inactive calls. Calls follow the shape of the dose curve; as a rule, active = well fitted inhibition curve with a large enough effect; inconclusive = small, poorly fitted or top-dose-only effect; inactive = flat fitted curve, though single readings scatter.

molecular target: Calcium and integrin-binding protein 1 (Homo sapiens) (UniProt Q99828); assay: Primary qHTS for Identification of Calcium Integrin Binding Protein 1 (CIB1) Competitor (AID 1508620); settings: CIB1-GST / FITC-alphaIIb peptide fluorescence polarization; series mostly up to 57.7 µM; activity change, negative = inhibition: at the top concentration;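 also: GST tagged CIB1 binding a fluorescein labelled alphaIIb integrin peptide tracer; top concentration of the series differs between compounds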
Sequence (Q99828 whole entry, looked up): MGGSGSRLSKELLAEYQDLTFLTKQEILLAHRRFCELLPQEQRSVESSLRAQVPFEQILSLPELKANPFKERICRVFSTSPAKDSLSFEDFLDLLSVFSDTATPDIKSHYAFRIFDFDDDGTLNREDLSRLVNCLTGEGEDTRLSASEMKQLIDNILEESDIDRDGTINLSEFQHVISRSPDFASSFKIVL
Procedure, shortened: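 Fluorescence polarization competition: CIB1-GST (1 uM final) preincubated with compound 15 min at room temperature, then FITC-labeled alphaIIb peptide (100 nM final) added for another 15 min. Polarization read at Ex 480/Em 540.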
% is scaled to controls: 0 for no effect and ±100 for the full control effect.

| SMILES | outcome | activity change, negative = inhibition |
| --- | --- | --- |
| Clc1ccc2ncc(-c3cccc(NC4CNC4)n3)n2c1 | inactive | – |
| NC(=O)Nc1cc(-c2cccc(F)c2)sc1C(=O)N[C@H]1CCCNC1 | inactive | – |
| COc1cccc(Nc2c(C(N)=O)cnc3c(C)cc(S(=O)(=O)c4cccc(C(=O)N(C)C)c4)cc23)c1 | inactive | – |
| COc1cc2c(Nc3ccc(NC(=O)c4ccccc4)cc3)ncnc2cc1OCCCN1CCOCC1 | inactive | – |
| CCCCCN(CCC12CC3CC(CC(C3)C1)C2)C(=O)NCCCc1ccncc1 | – | -5.71% [at 114 µM] (inactive) |
| CC(C)(O)c1cc2nc(-c3cnc(N)nc3)nc(N3CCOCC3)c2s1 | inactive | – |
| COc1cc2c(cc1-c1c(C)noc1C)ncc1[nH]c(=O)n([C@H](C)c3ccccn3)c12 | inactive | – |
| Cc1ccc(-c2ncn(-c3ccc(Nc4nccc(-c5cccc(N6CCOCC6)c5)n4)cc3)n2)cn1 | – | 0.486% (inactive) |
| CCCCOc1c(C(=O)c2c(F)cc(C)cc2F)cnc2n[nH]cc12 | inactive | – |
| CN(C)CC=CC(=O)Nc1cc2c(Nc3ccc(F)c(Cl)c3)ncnc2cc1O[C@H]1CCOC1 | – | -0.213% (inactive) |
| CN(C1CCc2c(c3ccccc3n2CC(=O)O)C1)S(=O)(=O)c1ccc(F)cc1 (stereo unspecified) | inactive | – |
| O=C(Nc1cn[nH]c1-c1nc2ccc(CN3CCOCC3)cc2[nH]1)NC1CC1 | inactive | – |
| Cc1nc2cnc3ccc(C#Cc4cccnc4)cc3c2n1-c1ccc(C(C)(C)C#N)cc1 | – | 2.33% (inactive) |
| COc1c(OCCCN2CCOCC2)ccc2c3n(c(=NC(=O)c4cnc(N)nc4)nc12)CCN3 | inactive | – |
| COc1ccc(C=Cc2cc(OC)c(OC)c(OC)c2)cc1O | – | -2.2% (inactive) |
| Cn1cc(-c2ccncc2)c(-c2ccc(OCc3ccc4ccccc4n3)cc2)n1 | inactive | – |
| COc1ccc(-n2nc(C(N)=O)c3c2C(=O)N(c2ccc(N4CCCCC4=O)cc2)CC3)cc1 | inactive | – |
| C[C@]1(CO)CN(c2cc(C(=O)Nc3ccc4c(c3)-c3c(c(C(N)=O)nn3-c3ccc(F)cc3)CC4)c(Cl)cn2)C[C@@]1(C)CO | inactive | – |

| SMILES | outcome | activity change, negative = inhibition |
| --- | --- | --- |
| Cc1cnc(Nc2ccc(F)cc2Cl)nc1-c1c[nH]c(C(=O)N[C@H](CO)c2cccc(Cl)c2)c1 | inactive | – |
| CCn1cc(-c2ccnc3[nH]c(-c4cccc(CN(C)C)c4)cc23)c(-c2ccc(NC(=O)N(C)C)cc2)n1 | inactive | – |
| Cc1ccc(NC(=O)C2(c3ccc4c(c3)OC(F)(F)O4)CC2)nc1-c1cccc(C(=O)O)c1 | inactive | – |
| CNc1nccc(-c2cccnc2Oc2cc(C(=O)Nc3cccc(C(F)(F)F)c3)ccc2C)n1 | inactive | – |
| COc1cc(OC2CCN(C)CC2)ccc1Nc1ncc2c(n1)n(C1CCCC1)c(=O)n2C | – | -2.65% (inactive) |
| COc1cccc(-c2ccc(NC(=O)C3=C(C(=O)O)CCC3)c(F)c2)c1 | inactive | – |
| CN1c2cc(O)c(N=NC(N)=O)cc2CC1S(=O)(=O)O (stereo unspecified) | – | -4.12% (inactive) |
| Cc1nc(Nc2n[nH]c3c2CN(C(=O)N[C@H](CN(C)C)c2ccccc2)C3(C)C)c2sccc2n1 | inactive | – |
| CC1(C)CC(=O)c2c(C(F)(F)F)nn(-c3ccc(C(N)=O)c(NC4CCC(OC(=O)CN)CC4)c3)c2C1 (stereo unspecified) | inactive | – |
| CN(C)Cc1c(C(=O)NCCOc2ccc(C(=O)NO)cc2)oc2ccccc12 | inactive | – |
| C=CC(=O)Nc1cc2c(Nc3ccc(F)c(Cl)c3)ncnc2cc1C#CC(C)(C)N1CCN(C)CC1 | – | -3.31% (inactive) |
| Nc1ccccc1NC(=O)c1ccc(CNc2nccc(-c3cccnc3)n2)cc1 | inactive | – |
| Cc1cc(Nc2ncnc3ccc(-c4ccc(CNCCS(C)(=O)=O)o4)cc23)ccc1Oc1ccn2ncnc2c1 | inactive | – |
| CC(NCc1ccc2c(c1)nc(NC(=O)c1ccc(-c3cn[nH]c3)s1)n2CC(C)(C)O)C(C)(C)C (stereo unspecified) | inactive | – |
| CC1(C)O[C@@H]2C[C@@H]3[C@H]4C[C@@H](F)C5=CC(=O)C=C[C@]5(C)[C@@]4(F)[C@@H](O)C[C@]3(C)[C@]2(C(=O)CO)O1 | – | -4.57% (inactive) |
| Nc1ccc(C(=O)c2cc3c(ccc4ccccc43)[nH]2)cc1 | – | -8.01% (inactive) |
| Nc1ccc(S(=O)(=O)Nc2ncccn2)cc1 | – | 1.67% (inactive) |
| Cc1ccc(C(=O)Nc2ccc(CN3CCN(C)CC3)c(C(F)(F)F)c2)cc1C#Cc1cnc2cccnn12 | inactive | – |
